# From ChEMBL document CHEMBL4888484, “Replenishing the malaria drug discovery pipeline: Screening and hit evaluation of the MMV Hit Generation Library 1 (HGL1) against asexual blood stage Plasmodium falciparum ,using a nano luciferase reporter read-out” (2022)
# The campaign covered roughly 150,000 compounds. About 540 (0.36%) showed an effect of 50% or more. What follows is part of a selection rich in strong results, with near analogues and random picks from the rest.
# Tested on: Plasmodium falciparum
# Assay: Primary screen in NF54 nanoGlo assay, in single point, at 2uM, 72h; a lower Z score goes with more inhibition
# Assay type: functional, Erythrocyte
# Conditions: timepoint 72 hour
Compound,% Inhibition [%],Z score
O=C(ON1C(=O)CCC1=O)c1cccc(F)c1,34,-3.87
Cc1ccc(C(=O)C[n+]2cc(-c3ccc(-c4ccccc4)cc3)n(C)c2N)cc1,42,-0.38
COc1ccc(F)c(-c2cc(N)nc(N(C)C)n2)c1,-15,2.16
O=C(CCc1c(F)cccc1Cl)N1CC(Nc2cnccn2)C1,-6,0.7
c1cnc(NCc2cnc(N3CCCC3)s2)cn1,-3,0.38
CCC(=O)N1CCC(NCc2csc3ccccc23)C(CC)C1 (stereo unspecified),-13,1.94
Cc1cc(C(=O)N(CC2CCC2)CC(F)(F)F)[nH]n1,-10,1.63
CCCC(CCC)C(=O)Nc1ccc(O)cc1C(=O)O,40,-0.25
Cn1cc(S(=O)(=O)NCc2cc(C3CC3)ncn2)cn1,16,-2.16
O=C(CCn1c(=O)[nH]c2ccsc2c1=O)NCc1ccccc1,59,-1.7
COc1ccccc1Cn1cnc2c1c(=O)n(C1CCCCC1)c(=O)n2-c1ccccc1Cl,69,-6.45
CCC(CC)N(Cc1ccc2c(c1)OCO2)C(=O)Cc1cccnc1,23,-2.95
FC(F)(F)c1ccc(N2CCCN(Cc3nc4ccccc4o3)CC2)nc1,-8,0.8
